PubChem BioAssay (EPA / NIEHS)
Several values for one entry are separate records, joined by “and”; a condition that tells them apart may be missing. Identical values can stand only once. Records with an inconclusive call do not appear. Activity calls are given as the source filed them. Rule for the calls, unless noted: active = hit-call score of the fitted dose curve at least 0.9, where 1 is the maximum; inactive = score below 0.9.

Assays:
[1] = read-out: succinate dehydrogenase complex iron sulfur subunit B (SDHB), SDHB (gene 6390); experiment: LTEA_HepaRG_SDHB: Life Technologies and Expression Analysis (LTEA) Assay for succinate dehydrogenase complex iron sulfur subunit B (SDHB) using HepaRG (AID 2283528); conditions: mRNA level, 48 h; actives raise or lower the signal
In short: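 HepaRG cells (~100,000/well, plated 48 h) exposed in duplicate for 48 h in serum-free induction medium to 8-point half-log series from 100 uM in 0.5% DMSO; mRNA by qRT-PCR normalised to ACTB, GAPDH, POLR2A; bidirectional fit versus DMSO.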

[2] = read-out: Signal transducer and activator of transcription 3 (Homo sapiens) (UniProt P40763); experiment: LTEA_HepaRG_STAT3: Life Technologies and Expression Analysis (LTEA) Assay for Signal transducer and activator of transcription (STAT3) using HepaRG (AID 2283529); conditions: mRNA level, 48 h; actives raise or lower the signal
In short: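 Differentiated HepaRG cells, serum-free induction medium, dosed 48 h in duplicate, 8 half-log concentrations from 100 uM in 0.5% DMSO. STAT3 mRNA by qRT-PCR, normalised to ACTB, GAPDH, POLR2A; bidirectional fit versus DMSO.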

[3] = read-out: solute carrier (SLCO1B1), SLCO1B1 (gene 10599); experiment: LTEA_HepaRG_SLCO1B1: Life Technologies and Expression Analysis (LTEA) Assay for solute carrier (SLCO1B1) using HepaRG (AID 2283530); conditions: mRNA level, 48 h; actives raise or lower the signal
In short: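 Differentiated human HepaRG cells, plated 48 h, switched to serum-free induction medium and exposed in duplicate for 48 h to 8 half-log concentrations (top 100 uM) in 0.5% DMSO. SLCO1B1 mRNA by TaqMan qRT-PCR, normalized to ACTB/GAPDH/POLR2A.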

[4] = read-out: sulfotransferase 2A1 (SULT2A1), SULT2A1 (gene 6822); experiment: LTEA_HepaRG_SULT2A1: Life Technologies and Expression Analysis (LTEA) Assay for sulfotransferase 2A1 (SULT2A1) using HepaRG (AID 2283531); conditions: mRNA level, 48 h; actives raise or lower the signal
In short: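 Differentiated human HepaRG cells in serum-free induction medium were exposed for 48 h to eight half-log concentrations (top 100 uM, 0.5% DMSO). SULT2A1 mRNA was measured by qRT-PCR, normalized to ACTB, GAPDH and POLR2A, and fitted bidirectionally against DMSO.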

[5] = read-out: Transforming Growth Factor (TGFA), TGFA (gene 7039); experiment: LTEA_HepaRG_TGFA: Life Technologies and Expression Analysis (LTEA) Assay for Transforming Growth Factor (TGFA) using HepaRG (AID 2283532); conditions: mRNA level, 48 h; actives raise or lower the signal
In short: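 Differentiated HepaRG cells exposed 48 hours in serum-free induction medium, 0.5% DMSO vehicle, 8-point half-log series from 100 uM, in duplicate. TGFA mRNA by TaqMan qRT-PCR, normalised to ACTB, GAPDH, POLR2A; bidirectional fit versus DMSO.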

[6] = read-out: Transforming Growth Factor (TGFB1), TGFB1 (gene 7040); experiment: LTEA_HepaRG_TGFB1: Life Technologies and Expression Analysis (LTEA) Assay for Transforming Growth Factor (TGFB1) Transporter using HepaRG (AID 2283533); conditions: mRNA level, 48 h; actives raise or lower the signal
In short: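 Differentiated human HepaRG cells in serum-free induction medium were exposed in duplicate for 48 h to eight concentrations (top 100 uM, half-log steps, 0.5% DMSO). TGFB1 mRNA was quantified by qRT-PCR, normalized to ACTB, GAPDH, POLR2A, and fitted bidirectionally against DMSO.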

TIMP1, TIMP1 (gene 7076) = experiment: LTEA_HepaRG_TIMP1: Life Technologies and Expression Analysis (LTEA) Assay for TIMP1 using HepaRG (AID 2283534); conditions: mRNA level, 48 h; actives raise or lower the signal
In short: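 Differentiated human HepaRG cells in serum-free induction medium were exposed 48 h to chemicals (8 half-log concentrations, top 100 uM, 0.5% DMSO). TIMP1 mRNA was quantified by TaqMan qRT-PCR, normalized to ACTB/GAPDH/POLR2A; bidirectional fit versus DMSO.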

[7] = read-out: Tumor necrosis factor receptor 1 (TNFRSF1A), TNFRSF1A (gene 7132); experiment: LTEA_HepaRG_TNFRSF1A: Life Technologies and Expression Analysis (LTEA) Assay for Tumor necrosis factor receptor 1 (TNFRSF1A) using HepaRG (AID 2283535); conditions: mRNA level, 48 h; actives raise or lower the signal
In short: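 Differentiated human HepaRG cells were exposed in duplicate for 48 h in serum-free induction medium to eight concentrations (top 100 uM, half-log steps, 0.5% DMSO). TNFRSF1A mRNA was quantified by qRT-PCR, normalized to ACTB, GAPDH and POLR2A, then fitted bidirectionally against DMSO.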

[8] = read-out: Thyroid Hormone Responsive (THRSP), THRSP (gene 7069); experiment: LTEA_HepaRG_THRSP: Life Technologies and Expression Analysis (LTEA) Assay for Thyroid Hormone Responsive (THRSP) using HepaRG (AID 2283536); conditions: mRNA level, 48 h; actives raise or lower the signal
In short: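 Differentiated HepaRG cells treated 48 h in serum-free induction medium with 8 half-log concentrations up to 100 uM (0.5% DMSO), duplicates. THRSP mRNA by TaqMan qRT-PCR normalised to ACTB, GAPDH, POLR2A; bidirectional fit versus DMSO.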

[9] = read-out: UDP glucuronosyltransferase (UGT1A1), UGT1A1 (gene 54658); experiment: LTEA_HepaRG_UGT1A1: Life Technologies and Expression Analysis (LTEA) Assay for UDP glucuronosyltransferase (UGT1A1) using HepaRG (AID 2283538); conditions: mRNA level, 48 h; actives raise or lower the signal
In short: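 Readout is UGT1A1 transcript level by qRT-PCR, normalized to three housekeeping genes, after 48 h chemical treatment of HepaRG cells. Concentrations ran from 100 uM down in half-log steps with 0.5% DMSO, and gain or loss relative to DMSO was fitted.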

[10] = read-out: UDP glucuronosyltransferase (UGT1A6), UGT1A6 (gene 54578); experiment: LTEA_HepaRG_UGT1A6: Life Technologies and Expression Analysis (LTEA) Assay for UDP glucuronosyltransferase (UGT1A6) using HepaRG (AID 2283539); conditions: mRNA level, 48 h; actives raise or lower the signal
In short: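 Human HepaRG cells were dosed for 48 h in serum-free induction medium with 0.5% DMSO vehicle, eight-point half-log series from 100 uM, in duplicate. UGT1A6 mRNA was measured by qRT-PCR, normalized to ACTB, GAPDH, POLR2A, and fitted bidirectionally against DMSO.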

[11] = read-out: X-box binding protein 1 (XBP1), XBP1 (gene 7494); experiment: LTEA_HepaRG_XBP1: Life Technologies and Expression Analysis (LTEA) Assay for X-box binding protein 1 (XBP1) using HepaRG (AID 2283540); conditions: mRNA level, 48 h; actives raise or lower the signal
In short: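 Differentiated human HepaRG cells in serum-free induction medium were exposed in duplicate for 48 h to eight half-log concentrations up to 100 uM in 0.5% DMSO. XBP1 mRNA was quantified by qRT-PCR, normalised to ACTB, GAPDH and POLR2A, with bidirectional fitting against DMSO.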

[12] = LTEA_HepaRG_LDH_cytotoxicity: Cytotoxicity Assessment in the Life Technologies and Expression Analysis (LTEA) Assay (AID 2283563; active = hit-call score of the fitted dose curve at least 0.9, where 1 is the maximum;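 for AC50: LDH activity released into spent culture medium as a marker of cell death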)
In short: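 Differentiated human HepaRG cells, plated 48 h beforehand, were switched to serum-free induction medium and exposed for 48 h to eight half-log concentrations (top 100 uM) in 0.5% DMSO. LDH was measured in spent medium; activity was fitted relative to DMSO vehicle.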

[13] = read-out: Cellular tumor antigen p53 (Homo sapiens) (UniProt P04637); experiment: LTEA_HepaRG_TP53: Life Technologies and Expression Analysis (LTEA) Assay for Tumor Protein P53 (TP53) using HepaRG (AID 2283537); conditions: mRNA level, 48 h; actives raise or lower the signal
In short: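 Differentiated HepaRG cells in serum-free induction medium exposed 48 h in duplicate to 8 half-log concentrations, top 100 uM, 0.5% DMSO. TP53 mRNA by TaqMan qRT-PCR (Fluidigm), normalized to ACTB, GAPDH, POLR2A; fitted bidirectionally versus DMSO.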

[14] = ATG_XTT_Cytotoxicity: Cytotoxicity Assessment in the Attagene TRANS-FACTORIAL HepG2 Assay (AID 2283584; active = hit-call score of the fitted dose curve at least 0.9, where 1 is the maximum)
In short: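 HepG2 human liver cells, transiently transfected with multiple GAL4-UAS reporter units, were dosed and read at 24 h by XTT as cell number. Loss of signal was fitted relative to DMSO negative control baseline.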

[15] = TOX21_p53_BLA_p2_viability: Viability Assessment in the Tox21 HCT-116 p53 Agonism Beta-lactamase Assay, Phase 2 (AID 2283591; active = hit-call score of the fitted dose curve at least 0.9, where 1 is the maximum;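 note: compound exposure lasted 16 h at 37 °C; actives lower the ATP signal meaning cytotoxicity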)
In short: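 HCT116 p53-bla cells, 4000/well, dosed after 5 h plating (217-fold dilution of DMSO stocks) and incubated 16 h at 37C. Viability taken as cellular ATP by CellTiter-Glo luminescence after 30 min RT; signal loss marks cytotoxicity.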

[16] = target: Cellular tumor antigen p53 (Homo sapiens) (UniProt P04637); experiment: TOX21_p53_BLA_p2_ratio: Tox21 HCT-116 p53 Agonism Beta-lactamase Assay, Ratio, Phase 2 (AID 2283592; active = hit-call score of the fitted dose curve at least 0.9, where 1 is the maximum)
Sequence of Cellular tumor antigen p53 (Homo sapiens) (P04637 whole entry, looked up): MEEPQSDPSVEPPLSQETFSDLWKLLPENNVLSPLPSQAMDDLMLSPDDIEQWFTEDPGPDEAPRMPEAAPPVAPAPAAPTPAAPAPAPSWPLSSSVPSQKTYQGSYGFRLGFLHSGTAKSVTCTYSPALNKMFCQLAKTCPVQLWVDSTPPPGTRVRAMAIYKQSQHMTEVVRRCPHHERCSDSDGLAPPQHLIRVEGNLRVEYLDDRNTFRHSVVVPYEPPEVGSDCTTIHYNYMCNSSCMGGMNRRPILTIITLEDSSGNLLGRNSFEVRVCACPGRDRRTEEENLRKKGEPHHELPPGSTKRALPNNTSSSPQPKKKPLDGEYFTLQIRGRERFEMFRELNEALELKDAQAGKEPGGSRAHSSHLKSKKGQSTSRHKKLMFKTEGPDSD
In short: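 HCT116 cells carrying a p53-responsive beta-lactamase reporter were plated, incubated 5 h at 37C, then dosed with compounds in DMSO (217-fold dilution) for 16 h. CCF4-AM substrate was added for 2 h at room temperature; the 460/530 nm emission ratio gave gain-of-signal activity relative to DMSO.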

[17] = TOX21_p53_BLA_p3_viability: Viability Assessment in the Tox21 HCT-116 p53 Agonism Beta-lactamase Assay, Phase 3 (AID 2283593; active = hit-call score of the fitted dose curve at least 0.9, where 1 is the maximum;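 note: cells exposed to compound for 16 h before reading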)
In short: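 HCT116 cells, 4000/well, dosed 5 h after plating by pin transfer (217-fold dilution from DMSO stock) and incubated 16 h at 37C, 5% CO2. Viability read as ATP luminescence with CellTiter-Glo after 30 min at room temperature.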

[18] = target: Cellular tumor antigen p53 (Homo sapiens) (UniProt P04637); experiment: TOX21_p53_BLA_p3_ratio: Tox21 HCT-116 p53 Agonism Beta-lactamase Assay, Ratio, Phase 3 (AID 2283596; active = hit-call score of the fitted dose curve at least 0.9, where 1 is the maximum)
In short: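 HCT116 p53-bla cells (4000/well) given compound in DMSO (217-fold dilution) after 5 h, incubated 16 h at 37C. CCF4-AM substrate 2 h at room temperature; 460/530 nm emission ratio, gain fitted against DMSO.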

[19] = TOX21_p53_BLA_p4_viability: Viability Assessment in the Tox21 HCT-116 p53 Agonism Beta-lactamase Assay, Phase 4 (AID 2283597; active = hit-call score of the fitted dose curve at least 0.9, where 1 is the maximum;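 note: hits lower the luminescence signal meaning cytotoxicity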)
In short: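 HCT116 p53-bla cells (4000/well) rested 5 h at 37C, then received compounds in DMSO (217-fold dilution) for 16 h at 37C, 5% CO2. CellTiter-Glo was added after the CCF4-AM read, and luminescence was read after 30 min at room temperature.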

Measured: AC50

Sequence of Signal transducer and activator of transcription 3 (Homo sapiens) (P40763 whole entry, looked up): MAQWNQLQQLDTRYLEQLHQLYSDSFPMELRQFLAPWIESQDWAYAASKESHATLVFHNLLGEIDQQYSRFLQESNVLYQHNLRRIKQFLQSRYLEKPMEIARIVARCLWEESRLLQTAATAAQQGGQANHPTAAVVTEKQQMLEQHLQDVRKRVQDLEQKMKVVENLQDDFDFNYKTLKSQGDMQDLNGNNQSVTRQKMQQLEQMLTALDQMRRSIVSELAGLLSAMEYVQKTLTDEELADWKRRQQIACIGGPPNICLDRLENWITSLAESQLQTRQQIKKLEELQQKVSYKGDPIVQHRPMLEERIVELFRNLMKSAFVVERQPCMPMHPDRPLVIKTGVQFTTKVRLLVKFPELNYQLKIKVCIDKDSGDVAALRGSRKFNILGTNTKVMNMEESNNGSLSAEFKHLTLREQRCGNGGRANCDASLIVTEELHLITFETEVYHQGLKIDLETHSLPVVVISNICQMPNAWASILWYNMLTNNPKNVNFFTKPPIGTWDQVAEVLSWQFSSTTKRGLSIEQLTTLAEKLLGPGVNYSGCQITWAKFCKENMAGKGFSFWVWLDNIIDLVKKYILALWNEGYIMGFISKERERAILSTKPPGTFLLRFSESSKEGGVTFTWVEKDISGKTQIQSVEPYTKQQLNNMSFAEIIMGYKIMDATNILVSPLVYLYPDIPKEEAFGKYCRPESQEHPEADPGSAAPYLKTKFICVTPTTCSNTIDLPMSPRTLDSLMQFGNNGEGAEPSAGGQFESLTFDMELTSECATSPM

O=NO
not listed: [13] | [14] | [15] | [16] | [17] | [18] | [19]
inactive: all other assays above

CCC(C)N(C)C(=O)c1cc2ccccc2c(-c2ccccc2Cl)n1 (stereo not given)
active: [1] 11.1 µM | [4] 8.44 µM | [9] 2.1 µM
inactive: all other assays above

CC1(C)C(=O)NC(=O)N1CO
not listed: [16] | [17] | [19]
inactive: all other assays above

Nc1nc(Cl)nc2c1ncn2[C@H]1C[C@H](O)[C@@H](CO)O1
inactive: [1] | [2] | TIMP1, TIMP1 (gene 7076) | [13] | [14] | [15] | [17] | [19]
active: [3] 0.999 µM | [4] 2.81 µM | [5] 0.2 µM | [6] 0.365 µM | [7] 0.732 µM | [8] 0.888 µM | [9] 1.66 µM | [10] 2.42 µM | [11] 1.56 µM | [12] 8.62 µM | [16] 271 nM and 790 nM | [18] 468 nM and 960 nM

Cc1c(C)c2c(c(C)c1O)CCC(C)(COc1ccc(CC3SC(=O)NC3=O)cc1)O2 (stereo not given)
inactive: [1] | [2] | [5] | [7] | [13] | [9] | [10]
active: [3] 24.7 µM | [4] 93.4 µM | [6] 12 µM | TIMP1, TIMP1 (gene 7076) 50 µM | [8] 27.1 µM | [12] 76.3 µM | [15] 74.4 µM and 37.1 µM | [16] 15.4 µM and 28.5 µM | [17] 73.8 µM | [18] 28.1 µM and 26 µM | [19] 66.4 µM and 34.8 µM

COC(=O)CCCC(=O)OC
not listed: [11] | [17]
inactive: all other assays above

Cc1cc(Cc2ccc(N)c(C)c2)ccc1N
active: [9] 28.1 µM
not listed: [11]
inactive: all other assays above
